Assay outcomes from PubChem.
CDC25B CDK2 inh – human CDC25B-CDK2/CyclinA binding inhibition; HTRF CDC25B-CDK2/CyclinA binding, anti-His/anti-Flag; active compounds read high; z-score (test concentration not listed); P30305+P24941; 94,000 tested, 0.72% active; in the data active = z-score above about 3.2
TAR Tat displ – HIV-1 TAR-Tat binding disruption; HIV-1 TAR RNA, Tat peptide displacement FRET; active compounds read high; z-score (test concentration not listed); 100,000 tested, 0.6% active; AID 1259389; active = z-score of 3 or more in at least 2 runs
Of the large screens only hits and unclear results are named; the others gave an inactive call. The list is not random: actives were taken first. Their share in the collection is about 0.9%.

COc1cccc(-c2cc3nc(-c4ccccc4)cc(=O)n3[nH]2)c1	none (no result: TAR Tat displ)
CCCn1c(=O)c2c(nc3n2CCN3c2ccc(F)cc2)n(C)c1=O	none (no result: CDC25B CDK2 inh)
COc1ccc(Cn2c(CO)cnc2SC)cc1	none (no result: CDC25B CDK2 inh)
CN(C)CCCNc1cc(N2CCN(C3CCCCC3)CC2)c2noc3c2c1C(=O)c1ccccc1-3	TAR Tat displ 8.7
Cc1ccc(C2CC(=O)N3CN(c4ccc(N(C)C)cc4)CSC3=C2C#N)cc1 (stereo not drawn)	CDC25B CDK2 inh 6.7
COc1ccc(NS(=O)(=O)c2cc(Br)cc3c2N(C(=O)C2CC2)CC3)cc1Cl	none
O=C(COc1ccccc1Cl)Oc1ccc(-n2cnnn2)cc1	none
Cc1ccc(CSc2nc(=O)c3c(n2C)NC(=O)CC3c2ccc(O)c(O)c2)cc1 (stereo not drawn)	TAR Tat displ 26
Cc1ccc(C)n1-c1ccc(Cl)cc1C(=O)O	TAR Tat displ 14.3
CC(C)COc1ccc2c(c1)c1c3n2CCNC3CCC1 (stereo not drawn)	none (no result: TAR Tat displ)
O=S(=O)(c1ccccc1)c1nc(S(=O)(=O)c2ccc(Cl)cc2)c(N2CCOCC2)s1	none
O=c1cc(-c2cccnc2)nc2cc(-c3ccco3)[nH]n12	CDC25B CDK2 inh 19 (no result: TAR Tat displ)
O=c1c(NCCc2ccc(Cl)cc2)c(-c2ccc(Cl)cc2)c1=O	none (no result: CDC25B CDK2 inh)
O=c1[nH]c2ccc(NCc3ccc(-c4ccc(Cl)cc4)o3)cc2[nH]1	CDC25B CDK2 inh 10
O=C(CSc1nc(O)cc(=O)n1-c1ccccc1F)N1CCc2ccccc21	none
O=C(NNC(=O)c1ccc2c(c1)OCO2)c1ccc(C(F)(F)F)cc1	none (no result: TAR Tat displ)
Cc1ccc(C)c(N2CCN(c3c(-c4ccc(C)c(C)c4)c(=O)c3=O)CC2)c1	TAR Tat displ 12.9 (no result: CDC25B CDK2 inh)
